Results on four compounds are retold here after PubChem BioAssay (EPA / NIEHS).

Calls of active or inactive are those of the source. The calls were made as follows: active = hit-call score of the fitted dose curve at least 0.9, where 1 is the maximum; inactive = score below 0.9.

A short description of assay [1]: BSK_hDFCGF_SRB: Viability Assessment in the BioMAP Diversity Plus: hDFCGF Assay (AID 2283061).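 Also: cells exposed to compound for 24 h before the read.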 The following applies: primary human foreskin fibroblasts. The method, boiled down: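 Human foreskin fibroblasts in 96-well plates were treated 24 h. Total protein was measured by 0.1% SRB staining after 10% TCA fixation, read at 560 nm. Data were fitted bidirectionally against DMSO.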

Read-out in assay [2]: TIMP metallopeptidase inhibitor 1 (TIMP1), TIMP1 (gene 7076)
Kind of assay: BSK_hDFCGF_TIMP1: BioMAP Diversity Plus: hDFCGF Assay for TIMP metallopeptidase inhibitor 1 (TIMP1) Biomarker Activity (AID 2283062). The following applies: primary human foreskin fibroblasts; actives raise or lower the signal. The method, boiled down: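 Human foreskin fibroblast primary cultures dosed for 24 h; secreted/surface TIMP-1 quantified by ELISA. Bidirectional curve fitting against DMSO baseline; cytotoxicity tracked in parallel cultures by SRB total-protein staining.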

Read-out in assay [3]: Monokine induced gamma interferon (MIG), CXCL9 (gene 4283)
As to the kind of experiment: BSK_hDFCGF_MIG: BioMAP Diversity Plus: hDFCGF Assay for Monokine induced gamma interferon (MIG) Biomarker Activity (AID 2283063). The following applies: primary human foreskin fibroblasts; actives raise or lower the signal. A digest of the protocol: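 MIG/CXCL9 measured by ELISA 24 h after dosing primary human skin fibroblasts. Activity fitted in both directions against DMSO controls. Cytotoxicity was checked in parallel cultures by SRB staining read at 560 nm.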

Read-out in assay [4]: Matrix Metallopeptidase 1 (MMP1), MMP1 (gene 4312)
Kind of assay: BSK_hDFCGF_MMP1: BioMAP Diversity Plus: hDFCGF Assay for Matrix Metallopeptidase 1 (MMP1) Biomarker Activity (AID 2283064). The following applies: primary human foreskin fibroblasts; actives raise or lower the signal. A digest of the protocol: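 ELISA read-out of MMP1 from human foreskin fibroblasts (primary skin cells), 24 h post-dose. Gain or loss of signal was fitted bidirectionally versus DMSO negative control; cytotoxicity was checked by SRB in parallel cultures.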

Read-out in assay [5]: Vascular cell adhesion molecule 1 (VCAM1), VCAM1 (gene 7412)
Kind of assay: BSK_hDFCGF_VCAM1: BioMAP Diversity Plus: hDFCGF Assay for Vascular cell adhesion molecule 1 (VCAM1) Biomarker Activity (AID 2283065). Conditions: primary human foreskin fibroblasts; actives raise or lower the signal. A digest of the protocol: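 Human foreskin fibroblast primary cells dosed with chemical, VCAM-1 measured by ELISA at 24 h. Bidirectional curve fitting relative to DMSO as negative control/baseline.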

Read-out in assay [6]: Intercellular Adhesion Molecule 1 (ICAM1), ICAM1 (gene 3383)
Kind of assay: BSK_KF3CT_ICAM1: BioMAP Diversity Plus: KF3CT Assay for Intercellular Adhesion Molecule 1 (ICAM1) Biomarker Activity (AID 2283067). The following applies: primary human keratinocytes with fibroblasts; actives raise or lower the signal. A digest of the protocol:
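Human keratinocyte–foreskin fibroblast co-culture was treated for 24 h. Cell-surface ICAM-1 was quantified by ELISA, fitted bidirectionally relative to DMSO. Cytotoxicity was checked in parallel cultures by SRB total-protein staining.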

Read-out in assay [7]: Interferon-gamma inducible Protein 10 (IP10), CXCL10 (gene 3627)
As to the kind of experiment: BSK_KF3CT_IP10: BioMAP Diversity Plus: KF3CT Assay for Interferon-gamma inducible Protein 10 (IP10) Biomarker Activity (AID 2283068). Conditions: primary human keratinocytes with fibroblasts; actives raise or lower the signal. A digest of the protocol: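 KF3CT co-culture (keratinocytes + foreskin fibroblasts), 24 h compound, IP-10 by ELISA; bidirectional fit vs DMSO baseline.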

Read-out in assay [8]: Interleukin-1 alpha (IL1a), IL1A (gene 3552)
Kind of assay: BSK_KF3CT_IL1a: BioMAP Diversity Plus: KF3CT Assay for Interleukin-1 alpha (IL1a) Biomarker Activity (AID 2283070). The following applies: primary human keratinocytes with fibroblasts; actives raise or lower the signal. A digest of the protocol:
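Primary skin co-culture (keratinocytes, foreskin fibroblasts), 24 h exposure; ELISA for IL-1a; bidirectional curve fit vs DMSO.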

Read-out in assay [9]: C-C motif chemokine 2 (Homo sapiens) (UniProt P13500)
Kind of assay: BSK_KF3CT_MCP1: BioMAP Diversity Plus: KF3CT Assay for Monocyte Chemoattractant Protein 1 (MCP1/CCL2) Biomarker Activity (AID 2283073). The following applies: primary human keratinocytes with fibroblasts; actives raise or lower the signal. The method, boiled down:
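Human keratinocyte–foreskin fibroblast co-culture; MCP-1 measured by ELISA 24 h after dosing. Bidirectional fit vs DMSO; cytotoxicity tracked by SRB total protein in parallel cultures.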

Read-out in assay [10]: Matrix Metallopeptidase 9 (MMP9), MMP9 (gene 4318)
As to the kind of experiment: BSK_KF3CT_MMP9: BioMAP Diversity Plus: KF3CT Assay for Matrix Metallopeptidase 9 (MMP9) Biomarker Activity (AID 2283074).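 As to AC50: MMP9 protein level quantified by ELISA in the co-culture.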 Conditions: primary human keratinocytes with fibroblasts; actives raise or lower the signal. A digest of the protocol:
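ELISA read-out of MMP-9 at 24 h post-dosing in a co-culture of human skin keratinocytes and foreskin fibroblasts. Gain or loss of signal was fitted in both directions against DMSO.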

Read-out in assay [11]: urokinase plasminogen activator (uPA), PLAU (gene 5328)
As to the kind of experiment: BSK_KF3CT_uPA: BioMAP Diversity Plus: KF3CT Assay for urokinase plasminogen activator (uPA) Biomarker Activity (AID 2283075). Conditions: primary human keratinocytes with fibroblasts; actives raise or lower the signal. A digest of the protocol:
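Skin co-culture (keratinocytes + foreskin fibroblasts), human primary; 24 h post-dose; uPA by ELISA; gain/loss fit vs DMSO baseline.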

Read-out in assay [12]: E-selectin (Homo sapiens) (UniProt P16581)
Kind of assay: BSK_LPS_Eselectin: BioMAP Diversity Plus: LPS Assay for Eselectin Biomarker Activity (AID 2283077). Conditions: primary human HUVEC with PBMC; actives raise or lower the signal. A digest of the protocol:
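Human umbilical vein endothelial cells co-cultured with PBMC under LPS stimulation; cell-surface E-selectin measured by ELISA 24 h after dosing. Change in either direction versus DMSO, with SRB total-protein staining in parallel cultures for cytotoxicity.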

Read-out in assay [13]: Interleukin-8 (IL8), CXCL8 (gene 3576)
Kind of assay: BSK_LPS_IL8: BioMAP Diversity Plus: LPS Assay for Interleukin-8 (IL8) Biomarker Activity (AID 2283078). The following applies: primary human HUVEC with PBMC; actives raise or lower the signal. A digest of the protocol: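 Human umbilical vein endothelial cells co-cultured with PBMC, LPS-stimulated, exposed to compound for 24 h. IL-8 quantified by ELISA; fitted in both directions against DMSO, with SRB total-protein staining of parallel cultures for cytotoxicity.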

The nature of assay [14]: BSK_LPS_SRB: Viability Assessment in the BioMAP Diversity Plus: LPS Assay (AID 2283079).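 Also: total protein by sulforhodamine B absorbance as a cytotoxicity measure; measured one day after compound addition.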 The following applies: primary human HUVEC with PBMC. The method, boiled down:
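Co-culture of human umbilical vein endothelial cells and PBMC, read 24 h after dosing. Total protein by 0.1% SRB staining after 10% TCA fixation, absorbance at 560 nm; bidirectional fit against DMSO.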

Read-out in assay [15]: Interleukin-1 alpha (IL1a), IL1A (gene 3552)
Kind of assay: BSK_LPS_IL1a: BioMAP Diversity Plus: LPS Assay for Interleukin-1 alpha (IL1a) Biomarker Activity (AID 2283080). The following applies: primary human HUVEC with PBMC; actives raise or lower the signal. The method, boiled down:
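Human umbilical vein endothelial cells co-cultured with PBMC and stimulated with LPS; IL-1a measured by ELISA 24 h after dosing. Bidirectional fitting against DMSO; cytotoxicity checked by SRB staining in parallel cultures.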

Read-out in assay [16]: Plasminogen activator inhibitor-1 (PAI1), SERPINE1 (gene 5054)
Kind of assay: BSK_hDFCGF_PAI1: BioMAP Diversity Plus: hDFCGF Assay for Plasminogen activator inhibitor-1 (PAI1) Biomarker Activity (AID 2283066). Conditions: primary human foreskin fibroblasts; actives raise or lower the signal. A digest of the protocol:
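PAI-1 levels in human dermal foreskin fibroblasts were quantified by ELISA 24 h after dosing, with gain or loss analysed against DMSO. Overt cytotoxicity was checked by sulforhodamine B total-protein staining in parallel cultures.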

Assay [17] can be described thus: BSK_KF3CT_SRB: Viability Assessment in the BioMAP Diversity Plus: KF3CT Assay (AID 2283069).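 Also: read 24 h after compound addition.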 The following applies: primary human keratinocytes with fibroblasts. A digest of the protocol: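 SRB read-out at 560 nm (0.1% stain, TCA-fixed cells) gauges overt cytotoxicity in a human skin keratinocyte–fibroblast co-culture 24 h post-dosing. Signal change was fitted bidirectionally relative to DMSO control.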

Read-out in assay [18]: TIMP metallopeptidase inhibitor 2 (TIMP2), TIMP2 (gene 7077)
As to the kind of experiment: BSK_KF3CT_TIMP2: BioMAP Diversity Plus: KF3CT Assay for TIMP metallopeptidase inhibitor 2 (TIMP2) Biomarker Activity (AID 2283071). Conditions: primary human keratinocytes with fibroblasts; actives raise or lower the signal. The method, boiled down:
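TIMP-2 measured by ELISA at 24 h in human keratinocyte/fibroblast primary co-cultures exposed to chemicals. Both increases and decreases were fitted against DMSO. Parallel cultures were stained with SRB for total protein as an overt-cytotoxicity check.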

Read-out in assay [19]: Transforming growth factor beta 1 (TGFb1), TGFB1 (gene 7040)
As to the kind of experiment: BSK_KF3CT_TGFb1: BioMAP Diversity Plus: KF3CT Assay for Transforming growth factor beta 1 (TGFb1) Biomarker Activity (AID 2283072). Conditions: primary human keratinocytes with fibroblasts; actives raise or lower the signal. The method, boiled down:
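ELISA quantifies TGF-b1 at 24 h post-dose in a primary human skin co-culture of keratinocytes and fibroblasts, with gain or loss judged against DMSO. Parallel SRB total-protein staining flags overt cytotoxicity.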

Read-out in a further assay: CD40, CD40 (gene 958)
Kind of assay: BSK_LPS_CD40: BioMAP Diversity Plus: LPS Assay for CD40 Biomarker Activity (AID 2283076). Conditions: primary human HUVEC with PBMC; actives raise or lower the signal. A digest of the protocol:
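HUVEC plus PBMC co-culture stimulated with LPS; CD40 quantified by ELISA 24 h after compound dosing. Fitting was bidirectional relative to DMSO. SRB staining of parallel cultures flagged overt cytotoxicity.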

E-selectin (Homo sapiens), sequence (P16581 whole entry, looked up): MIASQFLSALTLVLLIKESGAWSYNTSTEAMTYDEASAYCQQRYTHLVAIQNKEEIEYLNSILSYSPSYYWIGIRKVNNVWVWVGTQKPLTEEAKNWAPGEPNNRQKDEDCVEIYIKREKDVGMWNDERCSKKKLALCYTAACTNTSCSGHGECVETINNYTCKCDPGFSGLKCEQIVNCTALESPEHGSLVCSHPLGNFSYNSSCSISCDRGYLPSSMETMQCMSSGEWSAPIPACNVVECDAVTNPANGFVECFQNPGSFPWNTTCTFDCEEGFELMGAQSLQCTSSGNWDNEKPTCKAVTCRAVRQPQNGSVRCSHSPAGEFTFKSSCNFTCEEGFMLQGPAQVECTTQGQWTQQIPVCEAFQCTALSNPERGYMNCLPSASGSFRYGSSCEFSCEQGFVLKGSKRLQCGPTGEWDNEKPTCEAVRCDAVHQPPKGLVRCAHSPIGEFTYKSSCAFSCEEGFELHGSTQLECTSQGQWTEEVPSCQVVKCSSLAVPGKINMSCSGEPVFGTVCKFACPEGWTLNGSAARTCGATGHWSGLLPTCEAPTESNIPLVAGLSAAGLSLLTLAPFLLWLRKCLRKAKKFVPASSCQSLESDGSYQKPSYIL

Regarding `CCOC(=O)C(C)(C)Oc1ccc(Cl)cc1`, the outcome in [1], in assay [2], in assay [3], in assay [4], in assay [5] and in [6] was inactive. For the same compound, the outcome in assay [7], in [8], in assay [9], in assay [10], in assay [11] and in [12] was inactive. The outcome in assay [13], in assay [14] and in assay [15] was inactive.

As to `Cc1c(C(=O)O)c(O)cc2c1C(=O)c1c(O)c([C@@H]3O[C@H](CO)[C@@H](O)[C@H](O)[C@H]3O)c(O)c(O)c1C2=O`, the outcome in assay [1], in [2], in assay [3], in assay [4], in [16] and in assay [6] was inactive. The outcome in [7], in [17], in assay [8], in assay [18], in [9] and in [10] was inactive. Also, the outcome in assay [11], in assay [12], in assay [13], in assay [14] and in assay [15] was inactive.

For the compound `Cc1oc(-c2ccccc2)nc1CCOc1cccc2c1ccn2CCC(=O)O`, the result in assay [1], in [2], in assay [3], in assay [4], in assay [16] and in [6] was inactive. For the same compound, the result in [7], in assay [17], in assay [8], in assay [18], in assay [19] and in assay [9] was inactive. Further, the outcome was “inactive” in [10]; “inactive” in [11]; “inactive” with CD40, CD40 (gene 958); “inactive” in assay [12]; “inactive” in assay [13]; “inactive” in [14]. The result in assay [15] was inactive.

One may read the AC50 as the concentration giving half of the maximal activity seen. Consider `CN[C@H]1CC[C@@H](c2ccc(Cl)c(Cl)c2)c2ccc(S(N)(=O)=O)cc21`, for which the AC50 is 28.1 µM (active) in assay [1]; 31.4 µM (active) in assay [2]; 34.5 µM (active) in assay [3]; 32.2 µM (active) in [4]; 23.9 µM (active) in [16]; 31.6 µM (active) in assay [6]. The AC50 in assay [7] is 28.3 µM (active); in assay [17], 30.6 µM (active); in assay [8], 29.1 µM (active); in [18], 25.3 µM (active); in assay [9], 14.9 µM (active); in assay [10] it was 20.9 µM (active). In addition, the AC50 in assay [11] was 18.6 µM (active); with CD40, CD40 (gene 958), 20 µM (active); in assay [12], 30.5 µM (active); in assay [13] it was 20 µM (active); in assay [14], 26.6 µM (active); in assay [15], 24.1 µM (active).
